# Laboratory results from PubChem BioAssay (NCI).
# Compounds without any hit were thinned out: in the full panel of roughly 79,000, 15% have a hit. Calls of active or inactive are those of the source. Cut-off read from the data, not from the text of the source: active = growth inhibition above about 70%; inactive = the rest. Where a SMILES comes first, the peptide text is derived from it. [ ]: non-standard residue; d: D form. The star is where a group is joined. Ac5c = NC1(C(=O)O)CCCC1; Cbz = O=C(OCc1ccccc1)*
# Experiment: NCI Yeast Anticancer Drug Screen. Data for the cln2 rad14 strain (AID 165);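 note: 0% = growth equal to vehicle treated cultures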
# Conditions: S. cerevisiae cln2 rad14 strain, at 50.0 µM, hits give high values
# In short: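 The screen exposed genetically defined yeast (cln2 rad14) to test compounds and scored growth inhibition relative to vehicle-treated controls.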
row,Compound,growth inhibition
1,CC(=O)CC(=O)Nc1cccc(C)c1,5.3% (inactive)
2,CCC(C)CN1C(=O)NC(C)(Cc2ccccc2)C1=O (stereo not given),16.8% (inactive)
3,Cc1ccc(C(=O)Nc2ccc(S(=O)(=O)O)c3cc(S(=O)(=O)O)cc(S(=O)(=O)O)c23)cc1N,1.7% (inactive)
4,O=C(O)c1ccncc1C(=O)c1csc2ccccc12,22.1% (inactive)
5,COc1ccc(/C=C/C(C)=O)c(OC)c1,-20.6% (inactive)
6,CS1(=O)=NC(=O)C(N2C(=O)c3ccccc3C2=O)CC1 (stereo not given),-17.4% (inactive)
7,BrC1CC2CCCCC2CC1Br (stereo not given),-9.75% (inactive)
8,Nc1nc(Cl)c2nc(Cl)n(C3OC(CO)C(O)C3O)c2n1 (stereo not given),-16% (inactive)
9,Nc1nc(-c2cc(-c3ccco3)nc(N)n2)cc(-c2ccco2)n1,-17.8% (inactive)
10,COC(=O)C(/C(=N/NC(N)=O)C(=O)Nc1c(C)cccc1C(C)(C)C)c1nc2ccc(Cl)cc2[nH]c1=O (stereo not given),3.3% (inactive)
11,Cc1ccc(Nc2nc(C)c(C(=O)CC(=O)C(=O)Nc3c(C)cccc3C(C)(C)C)s2)cc1,-19.2% (inactive)
12,Clc1nc2ccccc2s1,-38% (inactive)
13,O=C(O)/C(=C(\CO)c1ccccc1)c1ccccc1,24.4% (inactive)
14,CCCCC(=O)CCC(=O)O,13.8% (inactive)
15,O=C(O)CSc1ccn(Cc2ccccc2)c1,-22.8% (inactive)
16,O=C(O)CNC(=O)C1(NC(=O)CNC(=O)OCc2ccccc2)CCCC1 (Cbz-Gly-[Ac5c]-Gly-OH),-2.3% (inactive)
17,O=c1c2ccccc2n2c(-c3ccc(O)cc3)nnc2n1-c1ccccc1,7.75% (inactive)
18,COc1ccccc1/C=C1\C(=O)N(C(=O)Cc2ccccc2)N=C1C,-10.8% (inactive)
19,CCOC(=O)/C(O)=C(/C=N\C(=S)Nc1ccccc1Cl)C(=O)OCC,5.35% (inactive)
20,O=C1CC[C@H](NC(=O)Cc2ccccc2)C(=O)N1,6.35% (inactive)

row,Compound,growth inhibition
1,CN(C)C(=S)/N=c1\ss/c(=N\C(=S)N(C)C)n1-c1ccc2c(c1)OCO2,-1.45% (inactive)
2,COC(=O)C1Cc2ccccc2C1=O (stereo not given),-40.5% (inactive)
3,CCCCCCSCCO,23.6% (inactive)
4,Cc1nc(N=C(N)N)nc2ccccc12,16.8% (inactive)
5,CCOC(=O)c1[nH]n(-c2ccccc2)c(=O)c1/C=N/C(=S)Nc1c(CC)cccc1CC,-13.2% (inactive)
6,CC1=C(O[Si](C(C)C)(C(C)C)C(C)C)C2CC1(OS(=O)(=O)C(F)(F)F)[C@H]1C(=O)N(c3ccccc3)C(=O)[C@@H]21 (stereo not given in full),17.4% (inactive)
7,CC1SC2(C(=O)Nc3ccccc32)N(c2ccc(Cl)cc2)C1=O (stereo not given),23.9% (inactive)
8,O=C(NCCN1CCOCC1)c1ccc(C(=O)NCCN2CCOCC2)cc1,17.5% (inactive)
9,CC(=O)OCC1OC(OCC(OC(C)=O)C(OC(C)=O)C(OC(C)=O)c2cnn(-c3ccccc3)n2)C(OC(C)=O)C(OC(C)=O)C1OC(C)=O (stereo not given),-15.2% (inactive)
10,Nc1nc(CCC(=O)O)cs1,-24.1% (inactive)
11,Nc1ncnc2c1ncn2C1CCN(CCO)C1=O (stereo not given),-17.4% (inactive)
12,COC(=N)c1nnn(-c2ccccc2)n1,-16.1% (inactive)
13,Cc1ccc(C(=O)Cc2ccccc2)cc1,1.25% (inactive)
14,CCC1(CC)C(=O)N(C(=O)c2ccc(C)cc2)N(C(=O)c2ccc(C)cc2)C1=O,18.1% (inactive)
15,O=c1[nH]nc(Cc2ccccc2)n1/N=C\c1ccccc1,-11.3% (inactive)
16,CCOC(=O)c1c(C)c2c(n1C)CC/C(=C\N1CCN(c3ccccc3)CC1)C2=O,-14.8% (inactive)
17,COc1ccc(NS(=O)(=O)c2ccc(NCc3c4ccccc4nc4ccccc34)cc2)nn1,29.7% (inactive)
18,O=C(Nc1ccccc1[N+](=O)[O-])OCc1ccccc1,10.1% (inactive)
19,CC1(C)C(N)C(C)(C)C1N (stereo not given),11.8% (inactive)
20,O=C1CN(N2CCOCC2)CC(=O)N2CCCCN12,19.9% (inactive)
